Results filed as inconclusive are left out. Activity calls are given as the source filed them. The calls were made as follows, unless noted: active = hit-call score of the fitted dose curve at least 0.9, where 1 is the maximum; inactive = score below 0.9.
What was measured:
[1] = ACEA_ER_80hr: ACEA Biosciences xCELLigence Real-Time Cell Analysis on Estrogen Receptor Agonism for Proliferation (AID 2282667; active = hit-call score of the fitted dose curve at least 0.9, where 1 is the maximum); conditions: T47D proliferation, impedance (xCELLigence), 80 h
Method in brief: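 Impedance readout (RT-CES) of T47D proliferation at 80 h post-dose; gain of signal vs DMSO baseline. Compounds: 8 conc, 1:4 serial, top 100 uM final, ≤0.5% DMSO; biological duplicate.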

[2] = ATG_CRE_CIS: Attagene CIS-FACTORIAL HepG2 Assay for human cAMP Responsive Element (CRE) binding protein 3 (AID 2282926); conditions: HepG2 CRE cis-reporter, Attagene multiplexed mRNA; actives raise or lower the signal
Method in brief: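 Readout: fluorescently labelled reporter transcripts resolved by capillary electrophoresis after RT-PCR, taken 24 h post-dosing in transfected HepG2. Endogenous transcription factor activity drives each cis-element reporter; gain or loss of signal fitted relative to DMSO control.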

[3] = target: CCAAT/enhancer-binding protein beta (Homo sapiens) (UniProt P17676); assay: ATG_C_EBP_CIS: Attagene CIS-FACTORIAL HepG2 Assay for human CCAAT/Enhancer Binding Protein (C/EBP) beta (AID 2282927); conditions: HepG2 Attagene cis-factorial transcription factor reporter; actives raise or lower the signal
CCAAT/enhancer-binding protein beta (Homo sapiens), sequence (P17676 whole entry, looked up): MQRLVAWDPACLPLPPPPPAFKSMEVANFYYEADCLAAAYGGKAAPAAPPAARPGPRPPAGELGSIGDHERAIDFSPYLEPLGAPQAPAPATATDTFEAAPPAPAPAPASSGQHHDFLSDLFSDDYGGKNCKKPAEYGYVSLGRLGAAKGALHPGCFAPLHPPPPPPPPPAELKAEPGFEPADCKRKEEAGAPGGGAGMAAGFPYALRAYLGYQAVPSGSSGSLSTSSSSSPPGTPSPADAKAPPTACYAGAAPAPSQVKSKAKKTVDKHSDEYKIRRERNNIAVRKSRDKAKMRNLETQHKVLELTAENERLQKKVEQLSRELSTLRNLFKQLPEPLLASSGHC
Method in brief: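 Changes in reporter mRNA, rather than exogenous chimeric receptor activity, reflect native C/EBP signalling in transfected HepG2 cells dosed for 24 h; transcripts are detected by RT-PCR and capillary electrophoresis.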

[4] = ATG_CMV_CIS: Attagene CIS-FACTORIAL HepG2 Assay for human CMV (Internal Marker) (AID 2282928); conditions: HepG2 CMV promoter reporter, transcription factor profiling; actives raise or lower the signal;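 also: endpoint acts as a background internal control marker rather than a target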
Method in brief: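 24 h chemical treatment, HepG2 with transient multi-reporter transfection; RNA → oligo(dT) RT → PCR → 6-FAM extension → HpaI digest → CE fluorescence. Bidirectional fit, DMSO negative control.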

[5] = ATG_DR4_LXR_CIS: Attagene CIS-FACTORIAL HepG2 Assay for human Liver X Receptor (LXR), DR4 submotif (AID 2282929); conditions: HepG2 Attagene DR4 cis-reporter, mRNA transcription; actives raise or lower the signal
Method in brief: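 Fluorescence intensity of labelled reporter cDNA fragments, separated by capillary electrophoresis, gives the signal. HepG2 cells bearing cis-regulated reporter constructs were treated 24 h; activity fitted bidirectionally relative to DMSO negative control.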

[6] = target: Aryl hydrocarbon receptor (Homo sapiens) (UniProt P35869); assay: ATG_Ahr_CIS: Attagene CIS-FACTORIAL HepG2 Assay for human Aryl Hydrocarbon Receptor (Ahr) (AID 2282930); conditions: HepG2 AhR cis-factorial reporter transcription; actives raise or lower the signal
Aryl hydrocarbon receptor (Homo sapiens), sequence (P35869 whole entry, looked up): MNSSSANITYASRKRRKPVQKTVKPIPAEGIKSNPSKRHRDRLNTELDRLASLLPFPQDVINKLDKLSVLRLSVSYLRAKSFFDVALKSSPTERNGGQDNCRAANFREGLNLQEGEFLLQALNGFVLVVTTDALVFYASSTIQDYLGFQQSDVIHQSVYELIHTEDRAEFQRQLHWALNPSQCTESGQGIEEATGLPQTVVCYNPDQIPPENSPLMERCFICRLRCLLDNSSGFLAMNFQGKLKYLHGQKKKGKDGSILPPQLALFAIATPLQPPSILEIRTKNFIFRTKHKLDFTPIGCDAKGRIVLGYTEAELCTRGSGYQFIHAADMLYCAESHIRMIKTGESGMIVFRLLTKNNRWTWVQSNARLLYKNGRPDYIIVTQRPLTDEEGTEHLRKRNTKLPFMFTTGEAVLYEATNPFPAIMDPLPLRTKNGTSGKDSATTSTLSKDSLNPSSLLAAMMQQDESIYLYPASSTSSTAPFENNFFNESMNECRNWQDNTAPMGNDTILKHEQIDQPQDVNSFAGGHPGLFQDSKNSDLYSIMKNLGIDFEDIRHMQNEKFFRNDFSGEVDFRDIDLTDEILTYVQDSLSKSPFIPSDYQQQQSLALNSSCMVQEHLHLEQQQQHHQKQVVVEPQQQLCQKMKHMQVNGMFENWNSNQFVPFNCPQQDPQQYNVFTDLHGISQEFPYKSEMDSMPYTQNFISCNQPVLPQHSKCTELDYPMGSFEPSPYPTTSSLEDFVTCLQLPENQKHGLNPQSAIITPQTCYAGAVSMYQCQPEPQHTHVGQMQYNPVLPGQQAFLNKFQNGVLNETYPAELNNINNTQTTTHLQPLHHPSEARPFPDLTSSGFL
Method in brief: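 HepG2, transient MRTU (cis) transfection, 24 h exposure. RNA → cDNA → PCR → 6-FAM primer extension → HpaI 2 h 37 C → CE. Fit: bidirectional, DMSO baseline.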

[7] = ATG_AP_1_CIS: Attagene CIS-FACTORIAL HepG2 Assay for human Activator Protein 1 (AP-1) (AID 2282931); conditions: HepG2 Attagene cis-factorial AP-1 reporter mRNA; actives raise or lower the signal
Method in brief: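 Multiplexed HepG2 reporter assay, 24 h dosing. mRNA induction detected by RT-PCR plus capillary electrophoresis. Activity fitted in both directions against DMSO.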

[8] = ATG_AP_2_CIS: Attagene CIS-FACTORIAL HepG2 Assay for human Activator Protein 2 (AP-2) (AID 2282932); conditions: HepG2 AP-2 cis-reporter, Attagene transcription factor profiling; actives raise or lower the signal
Method in brief: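 Transiently transfected HepG2 cells are exposed to chemical for 24 h. Reporter transcripts are then measured as fluorescence following RT-PCR and capillary separation, and gain- or loss-of-signal is fitted relative to DMSO.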

[9] = ATG_BRE_CIS: Attagene CIS-FACTORIAL HepG2 Assay for human Bone Morphogenetic Protein (BMP) Response Element (BRE) (AID 2282933); conditions: HepG2 BMP response element reporter, Attagene transcription factor profiling; actives raise or lower the signal
Method in brief: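 After a 24 h chemical treatment, transiently transfected HepG2 cells were lysed for RNA; reporter transcripts were quantified by fluorescent RT-PCR and capillary electrophoresis, normalised to DMSO.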

[10] = target: Retinoic acid receptor alpha (Homo sapiens) (UniProt P10276); assay: ATG_DR5_RAR_CIS: Attagene CIS-FACTORIAL HepG2 Assay for human Retinoic Acid Receptor Alpha (RARE), DR5 submotif (AID 2282934); conditions: HepG2 Attagene cis-factorial RARE DR5 reporter, mRNA; actives raise or lower the signal
Retinoic acid receptor alpha (Homo sapiens), sequence (P10276 whole entry, looked up): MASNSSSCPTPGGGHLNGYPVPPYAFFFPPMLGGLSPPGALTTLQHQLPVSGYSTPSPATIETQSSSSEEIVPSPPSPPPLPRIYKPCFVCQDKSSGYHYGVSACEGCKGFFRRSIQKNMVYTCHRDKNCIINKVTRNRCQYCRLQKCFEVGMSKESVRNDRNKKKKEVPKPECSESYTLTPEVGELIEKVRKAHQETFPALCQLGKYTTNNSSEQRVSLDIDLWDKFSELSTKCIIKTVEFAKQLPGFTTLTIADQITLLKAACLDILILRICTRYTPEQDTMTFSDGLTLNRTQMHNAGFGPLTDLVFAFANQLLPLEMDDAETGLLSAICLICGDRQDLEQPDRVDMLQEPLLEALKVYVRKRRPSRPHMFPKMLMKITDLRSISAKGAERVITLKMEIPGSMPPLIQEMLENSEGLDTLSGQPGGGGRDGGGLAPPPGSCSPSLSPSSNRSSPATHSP
Method in brief: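 HepG2, transient cis-reporter transfection, 24 h exposure. mRNA readout: RT-PCR, FAM label, HpaI cut, capillary electrophoresis. DMSO baseline, gain/loss fitting.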

[11] = target: Transcription factor E2F1 (Homo sapiens) (UniProt Q01094); assay: ATG_E2F_CIS: Attagene CIS-FACTORIAL HepG2 Assay for human E2F Transcription Factor 1 (AID 2282935); conditions: HepG2 Attagene cis-reporter, E2F reporter RNA transcripts; actives raise or lower the signal
Transcription factor E2F1 (Homo sapiens), sequence (Q01094 whole entry, looked up): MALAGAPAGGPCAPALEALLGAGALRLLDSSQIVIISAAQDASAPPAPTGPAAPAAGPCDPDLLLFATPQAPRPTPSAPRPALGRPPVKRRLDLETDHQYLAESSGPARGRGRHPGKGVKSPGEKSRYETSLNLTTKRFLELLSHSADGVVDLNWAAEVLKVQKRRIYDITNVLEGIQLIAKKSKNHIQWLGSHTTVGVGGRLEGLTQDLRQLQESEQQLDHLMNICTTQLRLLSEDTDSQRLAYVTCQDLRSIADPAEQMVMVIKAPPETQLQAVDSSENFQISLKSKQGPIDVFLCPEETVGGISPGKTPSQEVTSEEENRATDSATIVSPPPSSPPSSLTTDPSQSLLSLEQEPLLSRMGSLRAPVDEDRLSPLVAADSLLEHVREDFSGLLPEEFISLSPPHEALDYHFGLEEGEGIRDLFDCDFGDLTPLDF
Method in brief: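 Fluorescent RT-PCR products, digested with HpaI for 2 h at 37 C, are separated by capillary electrophoresis. Source RNA comes from transfected HepG2 cultures treated for 24 h.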

[12] = ATG_E_Box_CIS: Attagene CIS-FACTORIAL HepG2 Assay for human Enhancer Box (E-box) (AID 2282936); conditions: HepG2 E-box cis-reporter transcription, actives raise or lower the signal
Method in brief: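 Fluorescent reporter fragments separated by capillary electrophoresis gave the signal; mRNA came from HepG2 cells transfected with cis-element reporters and treated 24 h. Curves fitted bidirectionally relative to DMSO controls.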

[13] = ATG_M_61_CIS: Attagene CIS-FACTORIAL HepG2 Assay for M61 Transcription Factor (Internal Marker) (AID 2282937); conditions: HepG2 Attagene CIS-FACTORIAL M61 internal marker reporter; actives raise or lower the signal
Method in brief: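 Endogenous transcription factor activity in HepG2 is read through transiently transfected cis-element reporter units. After 24 h dosing, RNA undergoes reverse transcription, PCR and primer extension with 6-FAM before capillary electrophoresis; DMSO-referenced bidirectional fit.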

[14] = ATG_EGR_CIS: Attagene CIS-FACTORIAL HepG2 Assay for human Early Growth Response 1 (EGR1) (AID 2282938); conditions: HepG2 Attagene CIS-FACTORIAL EGR reporter mRNA; actives raise or lower the signal
Method in brief: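 Activity is taken as induction or loss of reporter mRNA versus DMSO, fitted bidirectionally. Transcripts from cis-regulated reporter units in transiently transfected HepG2 were measured after 24 h by RT-PCR with capillary electrophoresis.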

[15] = ATG_ERE_CIS: Attagene CIS-FACTORIAL HepG2 Assay for Estrogen Response Element (ERE) (AID 2282940); conditions: HepG2 ERE cis-reporter, Attagene RNA transcript; actives raise or lower the signal
Method in brief: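 Measuring endogenous transcription factor output, the assay doses transfected HepG2 cells for 24 hours and quantifies reporter transcripts by fluorescent RT-PCR and capillary electrophoresis, with DMSO as baseline.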

[16] = ATG_Ets_CIS: Attagene CIS-FACTORIAL HepG2 Assay for human Erythroblast Transformation Specific (ETS) (AID 2282941); conditions: HepG2 ETS cis-reporter transcription, actives raise or lower the signal
Method in brief: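 Cis-regulated reporter mRNA induction in HepG2 (transient transfection), 24 h exposure, RT-PCR plus capillary electrophoresis detection; DMSO serves as negative control and baseline.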

[17] = target: Hepatocyte nuclear factor 3-beta (Homo sapiens) (UniProt Q9Y261); assay: ATG_FoxA2_CIS: Attagene CIS-FACTORIAL HepG2 Assay for human Forkhead box A2 (FOXA2) (AID 2282942); conditions: HepG2 cis-reporter transcription factor activity, 24 h; actives raise or lower the signal
Hepatocyte nuclear factor 3-beta (Homo sapiens), sequence (Q9Y261 whole entry, looked up): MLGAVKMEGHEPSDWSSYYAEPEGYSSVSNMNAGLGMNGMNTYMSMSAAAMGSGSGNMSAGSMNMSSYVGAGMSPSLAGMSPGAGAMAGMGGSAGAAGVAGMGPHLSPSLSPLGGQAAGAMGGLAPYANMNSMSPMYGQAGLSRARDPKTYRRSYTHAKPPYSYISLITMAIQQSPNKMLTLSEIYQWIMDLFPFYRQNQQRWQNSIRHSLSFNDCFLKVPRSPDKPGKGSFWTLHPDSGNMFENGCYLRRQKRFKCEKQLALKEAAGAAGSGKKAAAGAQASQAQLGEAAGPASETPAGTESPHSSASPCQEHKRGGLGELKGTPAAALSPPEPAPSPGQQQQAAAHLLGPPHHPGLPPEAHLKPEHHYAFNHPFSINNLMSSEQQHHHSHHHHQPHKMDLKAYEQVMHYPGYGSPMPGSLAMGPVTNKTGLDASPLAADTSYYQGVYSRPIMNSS
Method in brief: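 Reporter transcript induction is measured by fluorescence after capillary electrophoresis of RT-PCR products from HepG2 cells exposed 24 h. Cis-regulated reporter units report endogenous factor activity; curves fitted both directions against DMSO.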

[18] = ATG_FoxO_CIS: Attagene CIS-FACTORIAL HepG2 Assay for human Forkhead box O (FoxO) (AID 2282943); conditions: HepG2 Attagene cis-reporter, FoxO element, mRNA; actives raise or lower the signal
Method in brief: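 Human hepatoma HepG2 cells carry transiently introduced reporter transcription units controlled by cis promoter elements. Chemical treatment lasted 24 h, and mRNA signal was compared with DMSO.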

[19] = ATG_GATA_CIS: Attagene CIS-FACTORIAL HepG2 Assay for human GATA Binding Protein (AID 2282944); conditions: HepG2 GATA cis-element reporter, Attagene multiplex mRNA; actives raise or lower the signal
Method in brief: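 Measures endogenous transcription factor-driven reporter mRNA in HepG2 cells transiently carrying cis-regulated constructs. 24 h dosing; RNA via oligo(dT) reverse transcription, PCR, HpaI digestion, capillary electrophoresis; fitted relative to DMSO.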

[20] = ATG_M_19_CIS: Attagene CIS-FACTORIAL HepG2 Assay for M19 Transcription Factor (Internal Marker) (AID 2282939); conditions: HepG2 Attagene CIS-FACTORIAL M19 internal marker reporter; actives raise or lower the signal
Method in brief: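 In this multiplexed cell assay, transiently transfected HepG2 reporter units report endogenous transcription-factor activity; after 24 hours of treatment, labelled reporter cDNA fragments are quantified by capillary electrophoresis and fitted bidirectionally against DMSO.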

Measured: AC50

Cc1c(Cl)cccc1Cl
inactive: [1] | [2] | [3] | [4] | [5] | [6] | [7] | [8] | [9] | [10] | [11] | [12] | [13] | [14] | [15] | [16] | [17] | [18] | [19]

C=C(C)[C@@H]1CC=C(C)CC1
inactive: [1] | [2] | [3] | [4] | [5] | [6] | [7] | [8] | [9] | [11] | [12] | [13] | [14] | [20] | [15] | [17] | [18] | [19]

Cc1ccc(C)c(OCCCC(C)(C)C(=O)O)c1
inactive: [1] | [2] | [3] | [4] | [5] | [6] | [7] | [8] | [9] | [10] | [11] | [12] | [13] | [14] | [16] | [17] | [18] | [19]

CCCCCCOc1ccc(N)cc1
active: [4] 155 µM | [5] 159 µM
inactive: [1] | [2] | [3] | [6] | [7] | [8] | [9] | [10] | [11] | [12] | [13] | [20] | [15] | [16] | [17] | [18] | [19]

N=C1C=CC(=C(c2ccc(N)cc2)c2ccc(N)cc2)C=C1
active: [3] 168 µM | [4] 33.4 µM | [5] 27.6 µM | [6] 8.36 µM | [8] 24.7 µM | [9] 33.4 µM | [12] 72.5 µM | [16] 25.4 µM | [18] 180 µM | [19] 26.2 µM
inactive: [1] | [2] | [7] | [10] | [11] | [13] | [14] | [15] | [17]

O=C(Oc1ccccc1)c1ccccc1C(=O)Oc1ccccc1
inactive: [1] | [2] | [3] | [4] | [5] | [6] | [8] | [9] | [10] | [11] | [12] | [13] | [20] | [15] | [16] | [17] | [18] | [19]
active: [7] 46.3 µM

CCCCCCCCCCCCCCCCCCOS(=O)(=O)O
inactive: [2] | [3] | [5] | [6] | [9] | [10] | [11] | [12] | [14] | [16] | [18] | [19]
active: [1] 10.5 µM | [4] 11.1 µM | [7] 20.3 µM | [8] 57.3 µM | [13] 54.7 µM | [15] 26.8 µM | [17] 56.7 µM

Cc1ccc(S(=O)(=O)N=C=O)cc1
inactive: [1] | [2] | [3] | [4] | [6] | [7] | [8] | [9] | [10] | [11] | [12] | [13] | [14] | [20] | [15] | [17] | [18] | [19]

— PubChem BioAssay (EPA / NIEHS)
